# Measured values: PMC7826789 (International Journal of Molecular Sciences, 2021)
# Legend:
# Conditions in all cases: Compound Concentration (nM):1000
# TXK = tested on: TXK
# [1] = tested on: TYK2(JH1domain-catalytic)
# [2] = tested on: TYK2(JH2domain-pseudokinase)
# TYRO3 = tested on: TYRO3
# ULK1 = tested on: ULK1
# ULK2 = tested on: ULK2
# ULK3 = tested on: ULK3
# VEGFR2 = tested on: T1, VEGFR2
# T1 construct: gene KDR
# VPS34 = tested on: T2, VPS34
# T2 construct: gene PIK3C3
# VRK2 = tested on: VRK2
# 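Further: KINOMEscan scanMAX binding as percent activity remaining versus control; lower means stronger binding.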
Structure (SMILES),Percent Control (TXK),Percent Control [1],Percent Control [2],Percent Control (TYRO3),Percent Control (ULK1),Percent Control (ULK2),Percent Control (ULK3),Percent Control (VEGFR2),Percent Control (VPS34),Percent Control (VRK2)
NS(=O)(=O)c1ccc(N/N=C2\C(=O)Nc3ccc(Cl)cc32)cc1 [GW280670X],100%,98%,100%,100%,100%,100%,100%,52%,100%,100%
COc1cc2ncn(-c3cc(O[C@H](C)c4ccccc4Cl)c(C(N)=O)s3)c2cc1OC [GSK237701A],96%,45%,97%,100%,92%,75%,100%,33%,0.3%,80%
CCS(=O)(=O)c1ccc(OC)c(Nc2ncc(-c3cccc(F)c3)o2)c1 [GW621970X],42%,100%,100%,73%,88%,95%,100%,2.4%,100%,93%
COc1ccc2[nH]c3c4[nH]c5ccc(OC)cc5c4c4c(c3c2c1)C(=O)NC4=O [GW296115X],100%,87%,84%,71%,100%,87%,43%,59%,80%,98%
Nc1ncnc2occ(-c3ccc(NC(=O)Nc4cc(C(F)(F)F)ccc4F)cc3)c12 [GW770249X],100%,100%,100%,100%,100%,93%,100%,0.9%,100%,100%
Cc1cc(O)cc(C)c1/C=C/c1cncc(C(N)=O)c1 [GW435821X],100%,100%,90%,100%,100%,97%,98%,87%,100%,100%
NS(=O)(=O)c1ccc(N/N=C2\C(=O)Nc3ccc(C(=O)NCCc4c[nH]cn4)cc32)cc1 [GW300660X],100%,81%,84%,100%,38%,37%,65%,79%,86%,100%
CC(C)COC(=O)c1ccc2c(c1)/C(=C/Nc1ccc(S(N)(=O)=O)cc1)C(=O)N2 [GW416981X],100%,42%,100%,100%,0.1%,0.3%,13%,63%,100%,100%
COc1ccc(COc2ccc(Cc3cnc(N)nc3N)cc2OC)cc1 [GW632580X],90%,100%,100%,71%,90%,90%,96%,85%,67%,81%
COC(=O)Nc1nc2ccc(Oc3ccc(NC(=O)Nc4cc(C(F)(F)F)ccc4F)cc3)cc2s1.Cl [GW693917A],77%,100%,100%,71%,62%,84%,78%,13%,76%,73%
COc1cc(/C=N/Nc2ncnc3[nH]ncc23)ccc1O [GW578748X],83%,43%,0.2%,99%,48%,43%,6.1%,52%,87%,100%
COc1ccccc1-c1cc(/C=C2\C(=O)Nc3ncc(Br)cc32)cc(Br)c1O [GW442130X],100%,76%,100%,100%,85%,100%,78%,100%,77%,89%
NS(=O)(=O)c1ccc(Nc2ncc(-c3ccccc3)o2)cc1 [GW572399X],100%,100%,100%,100%,100%,91%,88%,22%,100%,100%
CCS(=O)(=O)c1ccc(OC)c(Nc2ncc(-c3cccc(OC)c3)o2)c1 [GW580509X],74%,100%,100%,100%,87%,80%,99%,23%,100%,100%
CC1=C(C(=O)Nc2ccc3[nH]ncc3c2)C(c2ccc(Cl)c(Cl)c2)CC(=O)N1 (centres unmarked) [GSK299115A],100%,14%,100%,89%,81%,72%,87%,92%,83%,72%
Cl.O=C(O[C@H]1CN[C@H](C#Cc2cc3ncnc(Nc4ccc5c(cnn5Cc5ccccc5)c4)c3s2)C1)N1CCOCC1 [GSK200398A],83%,100%,97%,100%,62%,86%,91%,89%,98%,87%
COc1cc(C=NNc2ncnc3c2cnn3-c2ccccc2)ccc1O [GW513184X],100%,47%,8%,100%,100%,100%,67%,95%,100%,100%
CCn1c(-c2nonc2N)nc2c(C#CC(C)(C)O)nc(OCCNC)cc21.Cl [GSK949675],100%,95%,95%,100%,88%,100%,94%,83%,100%,67%
COc1cccc(-n2ncc3c(N/N=C/c4ccncc4)ncnc32)c1 [GW784752X],90%,88%,11%,74%,67%,69%,100%,75%,100%,85%
O=C1Nc2ccc(C(=O)c3ccco3)cc2C1=Cc1cc(Cl)c(O)c(Cl)c1 [GW406108X],100%,35%,41%,86%,–,71%,60%,78%,11%,74%

Structure (SMILES),Percent Control (TXK),Percent Control [1],Percent Control [2],Percent Control (TYRO3),Percent Control (ULK1),Percent Control (ULK2),Percent Control (ULK3),Percent Control (VEGFR2),Percent Control (VPS34),Percent Control (VRK2)
COc1cc2ncnc(Nc3ccc4c(cnn4Cc4ccccc4)c3)c2cc1OC.Cl [GW282449A],100%,100%,100%,51%,74%,100%,100%,79%,100%,100%
CCc1ccc(Oc2nccc(-c3c(-c4ccc(F)cc4)ncn3C3CCNCC3)n2)cc1 [SB-242719],91%,100%,100%,62%,92%,77%,92%,100%,64%,69%
Cl.O=C(Nc1ccc(Oc2ccc3[nH]c(NC(=O)c4ccccc4)nc3c2)cc1)Nc1cc(C(F)(F)F)ccc1F [GW709042A],97%,100%,100%,94%,100%,100%,100%,49%,100%,100%
COc1cccc(-c2c[nH]c3c(N/N=C/c4ccncc4)ncnc23)c1 [GW814408X],100%,19%,0.1%,100%,100%,91%,68%,61%,65%,100%
Cl.O=C(Nc1ccc(Oc2ccc3[nH]c(NC(=O)c4ccco4)nc3c2)cc1)Nc1cc(C(F)(F)F)ccc1F [GW683134A],80%,100%,100%,71%,100%,89%,62%,20%,100%,100%
COc1ccc2c(-c3ccnc(Nc4cccc(OC(F)(F)F)c4)n3)cnn2n1 [GW810372X],67%,98%,75%,100%,100%,100%,100%,73%,29%,95%
CN(C)CCNC(=O)Nc1ccc(N(C)c2ccnc(Nc3ccc(CS(C)(=O)=O)cc3)n2)cc1.Cl [GW830900A],61%,35%,49%,85%,94%,97%,80%,21%,77%,100%
CC1=C(C(=O)Nc2ccc3[nH]ncc3c2)C(c2ccc3ccccc3c2)CC(=O)N1 (centres unmarked) [GSK270822A],91%,10%,58%,83%,82%,79%,93%,90%,79%,36%
COc1ccc2cc(-c3c(-c4ccncc4)nc(-c4ccc(S(C)(=O)=O)cc4C)n3C)ccc2c1 [SB-633825],90%,73%,100%,72%,72%,88%,73%,49%,86%,58%
COc1cc(N2CCN(C(C)C)CC2)ccc1Nc1nc(Nc2ccc(F)cc2C(=O)NC[C@@H](O)CO)c2cc[nH]c2n1 [GSK1392956A],92%,100%,100%,74%,65%,77%,100%,100%,82%,68%
C/C(Nc1ccc(S(N)(=O)=O)cc1)=C1/C(=O)Nc2ccccc21 [GW335962X],100%,77%,100%,100%,62%,52%,83%,1.2%,81%,80%
CN(C)c1cc2c(Nc3ccc4c(cnn4Cc4ccccc4)c3)ncnc2cn1 [GW282974X],89%,100%,100%,100%,–,85%,91%,94%,78%,81%
COc1cc(C)c(N(C)C(=O)CN(C)C)cc1Nc1nc(Nc2cccc(F)c2C(N)=O)c2cc[nH]c2n1 [GSK2219385],90%,100%,100%,100%,72%,80%,100%,100%,82%,62%
Cl.O=S1CCN(Cc2ccc(-c3ccc4ncnc(Nc5ccc(OCc6ccccc6)c(F)c5)c4c3)o2)CC1 [GW576924A],100%,100%,100%,100%,90%,100%,94%,97%,100%,100%
O=C(Nc1n[nH]c2nc(-c3ccc(O)cc3)c(Br)cc12)C1CC1 [SB-725317],100%,52%,100%,100%,100%,100%,100%,57%,100%,100%
C[C@@H](Oc1cc(-n2cnc3ccc(OC4CCN(C)CC4)cc32)sc1C(N)=O)c1ccccc1Cl [GSK579289A],60%,100%,93%,92%,71%,44%,100%,64%,29%,95%
Cl.c1ccc(Cc2nc3ccc(Nc4ncnc5ccccc45)cc3[nH]2)cc1 [GR269666A],100%,100%,100%,90%,67%,100%,93%,72%,100%,100%
NS(=O)(=O)c1ccc(N/N=C2\C(=O)Nc3ccc(C(=O)NCc4ccncc4)cc32)cc1 [GW300657X],100%,70%,31%,80%,15%,26%,31%,84%,71%,74%
CN1CCN(C(=O)c2ccc(NC(=O)Nc3ccc(N(C)c4ccnc(Nc5ccc(CS(C)(=O)=O)cc5)n4)cc3)cc2)CC1.Cl [GW830263A],15%,4.2%,6.5%,92%,79%,78%,7.6%,1.1%,74%,93%
NS(=O)(=O)c1ccc(N/N=C2\C(=O)Nc3ccc(-c4cnco4)cc32)cc1 [GW276655],76%,24%,37%,40%,84%,82%,40%,71%,92%,89%
